Experimental data from ChEMBL document CHEMBL3988442, “University of Dundee, Small-Polar-MMV Screening Library” (2021).

How the values were obtained:
[1] = target: T1, Aspartate--tRNA(Asp/Asn) ligase (Mycobacterium tuberculosis (strain ATCC 25618 / H37Rv)) (UniProt P9WFW3); assay: Assay for Asp RNA synthetase-1 from Mycobacterium tuberculosis; format: functional; design: scale not given: direction of the effect not stated beside the values; conditions: 30 µM; further: in the data most compounds retested in dose-response had high values
T1 sequence (whole entry): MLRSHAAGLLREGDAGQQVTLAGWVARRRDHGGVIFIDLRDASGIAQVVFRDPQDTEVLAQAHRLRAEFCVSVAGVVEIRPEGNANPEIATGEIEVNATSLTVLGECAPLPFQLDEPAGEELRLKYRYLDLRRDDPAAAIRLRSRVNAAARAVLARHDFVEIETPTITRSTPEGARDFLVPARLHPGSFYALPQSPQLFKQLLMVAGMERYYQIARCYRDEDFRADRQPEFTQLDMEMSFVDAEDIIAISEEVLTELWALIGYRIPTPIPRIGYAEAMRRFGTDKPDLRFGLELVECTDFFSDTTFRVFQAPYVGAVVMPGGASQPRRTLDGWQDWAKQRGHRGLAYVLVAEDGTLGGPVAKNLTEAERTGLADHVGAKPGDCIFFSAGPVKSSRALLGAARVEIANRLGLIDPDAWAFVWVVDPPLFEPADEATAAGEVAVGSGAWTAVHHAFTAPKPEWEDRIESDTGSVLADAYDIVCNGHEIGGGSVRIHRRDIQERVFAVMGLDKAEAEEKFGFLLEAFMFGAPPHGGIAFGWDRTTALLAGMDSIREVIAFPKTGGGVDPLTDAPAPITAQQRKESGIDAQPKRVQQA

[2] = target: Shiga toxin 2 (Escherichia coli O157:H7) (UniProt P09385+P09386); assay: E. coli 0.157:H7 Shiga Toxin SOP - stx2 screening assay; format: functional; design: scale not given: direction of the effect not stated beside the values; conditions: 30 µM

| Structure (SMILES) | Percent Effect [1] | Percent Effect [2] |
| --- | --- | --- |
| COc1ccc(C2=C(C)C(N3CCc4ccccc4C3)=NS2(=O)=O)cc1 | 2.67% | -90% |
| CC(=O)NCC(=O)N1CCC2(CC1)CN(c1cccnc1)C(=O)CO2 | 2.37% | -4.09% |
| O=C(c1cnccn1)N1CCCC2(COCCN(CC3CC3)C2)C1 (centres undefined) | 3.16% | 9.41% |
| O=C(C1CCCCN1Cc1nc(-c2ccco2)no1)N1CCCC1 (centres undefined) | 3.38% | 27.5% |
| CN(Cc1ccc(F)cc1)CC1(O)CCN(C(=O)c2cccn2C)C1 (centres undefined) | -4.54% | -9.28% |
| O=C(c1cc(F)ccc1F)C1CCN(C(=O)c2ccc(=O)[nH]n2)CC1 | 0.519% | 28.6% |
| Cc1nc(CN(C)C2CCN(Cc3ccno3)C2)no1 (centres undefined) | -4.76% | -31.6% |
| O=S(=O)(Nc1cnn(C2CCOCC2)c1)c1ccc(F)c(F)c1 | 3.75% | 1.76% |
| Cc1cc2c(=O)n3c(nc2s1)CCN(C(=O)c1scnc1C)CC3 | -1.56% | 0.428% |
| CN(CCc1ccccc1)Cc1cc(C(=O)N2CCN(C)C(=O)C2)no1 | -2.28% | -18.1% |
| CCOC(=O)C1CCN(Cc2csc(C(C)(C)C)n2)CC1 | -9.34% | -1.05% |
| CCc1nnc2n1CCN(C(=O)c1cc(Br)c[nH]1)C2 | -3.52% | -47.9% |
| Fc1ccccc1CN1C[C@@H](OCc2ccncc2)[C@H]2OCCC[C@H]21 | 2.94% | -45.1% |
| CSc1ccc(-c2nc(CN3CCC(NC(C)=O)C3)c(C)o2)cc1 (centres undefined) | 2.73% | -5.95% |
| CCc1ccc(CCC(=O)N2CCOCC2c2ncon2)cc1 (centres undefined) | 2.77% | 20.7% |
| O=C(c1ccncc1)N1CCC(c2nc(O)cc(-c3ccncc3)n2)C1 (centres undefined) | -0.574% | 1.62% |
| O=C(CN1CCCC(Cn2cncn2)C1)NCCOc1ccccc1 (centres undefined) | -2.48% | -0.612% |
| CCn1c(C)nnc1CN(C)C1CCN(CCc2ccncc2)C1 (centres undefined) | 2.19% | 13.6% |
| Cc1nccn1-c1nccnc1C1CCN(Cc2ccc(F)cc2)CC1 | -0.338% | -6.1% |
| O=C(c1ccccn1)N1CCc2nc(-c3cnccn3)nc(O)c2C1 | -1.53% | -15.6% |
| Cc1nc(C)n(CC2CN(c3ccc(C#N)cn3)CCO2)n1 (centres undefined) | 2.39% | 19.5% |
| O=C1CCSCC(C(=O)N2CCCC2)N1 (centres undefined) | -3.45% | -6.39% |
| NCC(c1ccccc1)N1CCc2sccc2C1 (centres undefined) | -4.25% | -7.32% |
| CC(C)(C)c1nc(CN2CCCC2CCc2ccccc2)no1 (centres undefined) | 2.52% | 14.9% |
| Cc1ccc(NC2CCN(C(=O)Cc3csc(C)n3)CC2)nn1 | 4.42% | 17.7% |
| CCC1CN(c2nnc(C)c(C)c2C#N)CCO1 (centres undefined) | 0.1% | 11.9% |

| Structure (SMILES) | Percent Effect [1] | Percent Effect [2] |
| --- | --- | --- |
| COCC(NC(=O)c1ccc[nH]1)c1cccc(C(F)(F)F)c1 (centres undefined) | -2.7% | -17.9% |
| COc1ccc(OC)c(CN2CCCCCC2c2cccs2)c1 (centres undefined) | -3.22% | -16.4% |
| CN(Cc1cc2c(cc1OC(F)F)OCO2)Cc1nccn1C | 3.96% | 2.09% |
| CS(=O)(=O)NC[C@]12COC[C@H]1CN(C(=O)Cc1ccccc1F)C2 | 6.16% | -11.5% |
| COc1ccc(C2CCCN2C(=O)CCNc2ncccn2)cc1 (centres undefined) | 5.17% | -17% |
| O=C(NCC(O)c1cccs1)c1cccc(Cl)c1 (centres undefined) | -5.75% | -20.5% |
| Cc1ccc2nc(C3CCN(CCO)CC3)nn2c1 | 2.18% | -3.64% |
| COc1cc2nc(C)n(CC(=O)O)c(=O)c2cc1OC | 1.68% | -6.96% |
| COc1ccccc1C(=O)N1CCCC1Cn1cc(C)cn1 (centres undefined) | 3.31% | 26.5% |
| Cc1cnn(CC2CCCN2Cc2nc3ccccc3nc2C)c1 (centres undefined) | -1.82% | -1.37% |
| Cc1cn(-c2ccccc2)nc1NS(=O)(=O)c1cccc(C(=O)O)c1 | 2.62% | -5.83% |
| COCCO[C@@H]1CCN(C(=O)c2ccc(C)o2)[C@@H]1Cc1cnn(C)c1 | 2.6% | 2.85% |
| Cc1cnc(C(=O)N2C[C@@H]3CN(CC4CCCC4)CCO[C@@H]3C2)cn1 | -4.04% | -21.5% |
| CSCc1cccc(S(=O)(=O)N2CCSCC2)c1 | 0.639% | 0.0259% |
| O=C(c1cc[nH]n1)N1CCCC(c2cccc(-n3ccnc3)n2)C1 (centres undefined) | -2.72% | 9.34% |
| Cn1nc2c(cc1=O)CN(Cc1coc(-c3cccs3)n1)CC2 | 39.2% | -29.8% |
| CN(C)CCN1CCCC12CCN(C(=O)c1cccn1C)CC2 | -5.96% | -0.241% |
| CC(C)(C)c1n[nH]c(C2CN(C(=O)CCc3cscn3)CCO2)n1 (centres undefined) | -2.97% | 7.94% |
| Cc1ccsc1C(=O)N1Cc2ccccc2C2(CCN(C)CC2)C1 | 5.26% | 5.47% |
| CC(C(=O)N1CCCN(c2ccc(C#N)cc2)CC1)n1ccnc1 (centres undefined) | -2.92% | 4.39% |
| CC(C)N1CCC(Cc2cc(-c3ccccc3C(=O)O)ncn2)CC1 | -0.134% | 8.23% |
| CCc1nc(C2CCCN2C(=O)c2nc(C)n3ccccc23)no1 (centres undefined) | -1.96% | -2.42% |
| CCc1nc(C2CCCN(C(=O)CCn3ccccc3=O)C2)no1 (centres undefined) | -0.767% | 7.71% |
| O=C(c1cnn2c1OCCC2)N1CCN(C/C=C/c2ccccc2)CC1 | 3.28% | -6.18% |
| CCn1ncnc1C(C)NC(=O)C1CCN(C(C)C)CC1 (centres undefined) | 3.06% | -16.7% |
| Cc1nc(C2CCCN2C(=O)c2ccccc2)ncc1C(N)=O (centres undefined) | -3.02% | -6.25% |

| Structure (SMILES) | Percent Effect [1] | Percent Effect [2] |
| --- | --- | --- |
| O=C(Nc1cnn(CCN2CCOCC2)c1)c1cc(F)ccc1F | 0.211% | 21.3% |
| O=C(Cn1c(=O)n(Cc2ccco2)c2ncccc21)Nc1ccccn1 | 8.2% | 3.73% |
| Cc1cc(CN2CCCC2c2noc(C3CC3)n2)c2ccccc2n1 (centres undefined) | 2.68% | 9.51% |
| Cc1ncsc1CN1CC[C@H]2C(=O)N(c3ccccc3)CCO[C@H]2C1 | -1.84% | 3.87% |
| O=C(Cc1cccc(F)c1)N1CCCCC1c1ccn2ccnc2n1 (centres undefined) | -2.63% | -7.82% |
| O=C1CC(c2ccccc2)C2(CCN(CC3CC3)CC2)N1 (centres undefined) | -1.66% | -14.7% |
| COCCn1ccc(=O)c(OCC(=O)Nc2ccccc2)c1C | -0.61% | -38% |
| CCc1n[nH]c(C2CN(C(=O)CCc3cccs3)CCO2)n1 (centres undefined) | -2.02% | -49.5% |
| CC(NC1(CNC(=O)CC(C)(C)C)CCOCC1)c1ccccc1 (centres undefined) | 9.41% | 20.8% |
| CC(C(=O)N1CCCN(c2ncccc2C#N)CC1)n1cccn1 (centres undefined) | -4.27% | 31.7% |
| Cn1cc(CN2CCCC23CCN(C(=O)c2cccn2C)CC3)cn1 | -4.47% | -10.8% |
| O=c1cc2c(nn1CN1CCOCC1)CCC2 | 2.64% | -10.5% |
| CCN1CCN(C2CCN(Cc3nnc(C(C)(C)C)o3)CC2)C1=O | -1.73% | 25.7% |
| Cc1nc(-c2ccsc2)ccc1C(=O)NCCC1CCCO1 (centres undefined) | 0.767% | -18.3% |
| Cc1nccc(CN2CCC(c3nnsc3S(C)(=O)=O)CC2)n1 | -0.313% | 5.72% |
| NC(=O)c1cccc(CC2CCN(C(=O)CO)C2)c1 (centres undefined) | 3.02% | -19.3% |
| CCNC(=O)[C@@H]1C[C@@H](NC(=O)Cc2ccncc2)CN1Cc1ccsc1 | -3.17% | -0.12% |
| CCN(CC)C(=O)c1nnc2ccc(N3CCOCC3)cc2n1 | -5.17% | -18.6% |
| Cc1cc(S(=O)(=O)N2CCC(S(C)(=O)=O)CC2)ccc1F | 1.15% | -4.34% |
| Cc1nn(C)c(N(C)C)c1CNCCNS(C)(=O)=O | -4.66% | 17.7% |
| CCCc1noc(CN(C)C(=O)C2COc3ccccc3C2)n1 (centres undefined) | 1.75% | -22.5% |
| CCc1c(C(=O)N2CCN(c3ncccn3)CC2)cnn1C(C)(C)C | 3.62% | 30.7% |
| CN(C)C(=O)CN1CCC2(CCN(Cc3nccs3)CC2)C1=O | 7.45% | -16.7% |
| O=C(C1=CCCC1)N1C[C@H](Oc2cccnc2)[C@H]2OCCC[C@H]21 | -2.63% | -10.5% |
| Cn1cnc2c1C(COCC1CC1)CN(Cc1ccc3c(c1)OCO3)C2 (centres undefined) | 0.999% | -23.1% |
| CC(C)NC(=O)COc1nc(C(C)C)no1 | -2.64% | -17.3% |

| Structure (SMILES) | Percent Effect [1] | Percent Effect [2] |
| --- | --- | --- |
| CCN1CCN(C(=O)c2cnn(-c3ccccc3Cl)c2)CC1 | 0.83% | 16.9% |
| O=C(C1COCCO1)N1CCN(Cc2ccc3c(c2)CCO3)CC1 (centres undefined) | 1.71% | 8.81% |
| NC(=O)c1nnn(-c2ccc(Br)cc2)n1 | 3.66% | -41.8% |
| CC(C)NC(=O)C1CN(C(=O)Nc2ccccc2)CC12CCOCC2 (centres undefined) | 12.7% | -4.72% |
| CCNC(=O)C1CCN(Cc2csc(-c3ccc(C)o3)n2)CC1 | 6.68% | -30.3% |
| CC[C@H](C)[C@H](NC(=O)c1ccccc1-n1cnnn1)C(=O)OC | 3.95% | -29.9% |
| CC(C)c1nn(C)c(Cl)c1CNCc1ccc2c(c1)OCCO2 | 5.79% | 32.9% |
| Cc1cc(C(=O)NCc2cccnc2OC(C)C)no1 | -2.27% | 26.9% |
| Fc1ccc(CNCC2OCCc3cn(CC4CC4)nc32)cc1 (centres undefined) | -2.61% | -6.8% |
| CCNC(=O)CCc1c(C)nc2cc(O)nn2c1C | 4.16% | -21.5% |
| c1ccc(Cn2cccn2)c(CNCC2CNc3ccnn3C2)c1 (centres undefined) | 1.88% | -40.7% |
| Cc1cccc(CN2CCN(Cc3ccccc3)CC(O)C2)n1 (centres undefined) | 2.13% | 13.4% |
| O=C(c1cccnc1)N1CCn2nnc(COc3cccnc3)c2C1 | 6.79% | -23.3% |
| CCc1nc(CN2CCCC(NCc3cnn(C(C)(C)C)c3)C2)no1 (centres undefined) | -3.23% | 2.93% |
| CC(C)N(CC(N)=O)Cc1csc(COc2ccc(F)cc2)n1 | -2.28% | 1.96% |
| CC(Cn1cccn1)NC(=O)CCc1ccc(S(N)(=O)=O)cc1 (centres undefined) | -2.91% | 11.3% |
| Cc1ccc(C(=O)N2CCC3(CC2)CC(N2CCCC2)C3)cc1 | 0.137% | -9.41% |
| Cc1cccc(Cn2c3c(ccc2=O)CCN(Cc2ccoc2)CC3)n1 | 2.51% | 2.55% |
| COCCC(=O)N1CCC2(COCc3cnc(N4CCOCC4)nc32)C1 (centres undefined) | 1.66% | 9.32% |
| Cc1nccc(N2CCC(=O)N(Cc3ccc(F)cc3)C(C(C)C)C2)n1 (centres undefined) | -2.67% | -4.25% |
| CSCCC(=O)N1CCC(Oc2cc(C)ccc2F)(C(=O)O)CC1 | -1.34% | -3.19% |
| CC1CCCCN1CCNC(=O)c1ccn(-c2ccc(F)cc2)n1 (centres undefined) | 3.98% | -12.3% |
| O=C(CCc1cccnc1)N(Cc1ccsc1)CC1CCCO1 (centres undefined) | -1.24% | -0.116% |
| Cc1ccc(N2CCCC(NCc3cscn3)C2)nn1 (centres undefined) | 10.3% | 15.1% |
